Hits are enriched below; roughly 3.7% of the tested compounds scored in any of these assays.
PfHsp90 set2: reduces growth (ATP signal) of yeast expressing P. falciparum Hsp90. S. cerevisiae expressing PfHsp90, BacTiter-Glo ATP, 48 h; yeast lacking PDR1 and PDR3 efflux regulators. inhibition, % at 9.4 µM. AID 504621. 0.32% of 310,000 active;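 active means every replicate shows inhibition above about 80%, whatever the replicate mean, limit read from the data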;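 further: 0% = DMSO neutral controls and 100% = 20 µM radicicol positive controls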
tim23-1 inh: growth inhibitors of tim23-1 mutant yeast; S. cerevisiae tim23-1 growth, BacTiter-Glo luminescence, 24 h; inhibition, % at 20 µM; 1.3% of 330,000 active; AID 463212;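 active means growth inhibition of the mutant yeast at or above 50%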;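 further: temperature-sensitive mutant grown at 25 °C; plate controls were DMSO-treated mutant yeast for no effect and medium wells lacking yeast for full effect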
NLRP3 yeast inh: inhibitors of NALP3 inflammasome in yeast. inhibition, % at 10 µM. 0.39% of 330,000 active. Yeast reconstituted NLRP3/ASC/caspase-1, beta-gal luminescence, 24 h;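 active means inhibition of 50% or more; inactive means inhibition below 50%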;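 further: plate controls were induced DMSO wells for no effect and uninduced yeast grown without galactose for full effect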
tim10-1 inh: tim10-1 yeast growth inhibition | S. cerevisiae tim10-1 ts strain growth, BacTiter-Glo, 24 h | inhibition, % at 20 µM | 2.2% of 330,000 active | AID 463190;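 active means inhibition of at least 40%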;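 further: mutant grown at 25 °C; 0% = DMSO wells with yeast and 100% = wells holding no yeast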
TIM10 inh: inhibits growth of TIM10 yeast strain; 1.4% of 330,000 active; S. cerevisiae TIM10 strain growth, BacTiter-Glo luminescence, 24 h; inhibition, % at 10 µM;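 active means inhibition of 40% or more at the single tested concentration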;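 further: wild-type TIM10 isogenic control strain grown at permissive 25 °C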
tim10-1 confirm: confirmation of tim10-1 mutant yeast growth inhibitors; inhibition, % at 20 µM; S. cerevisiae tim10-1 ts strain growth, BacTiter-Glo, 24 h; AID 463213; shares compounds with tim10-1 inh; 56% of 7,400 active;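 active means inhibition of yeast growth at or above a set limit in either of two repeat tests at 20 µM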;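 further: tim10-1 mutant grown at permissive 25 °C to find synthetic lethal compounds; 0% = DMSO yeast wells and 100% = medium wells without yeast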
TIM10 conf: TIM10 yeast growth inhibition, confirmed; S. cerevisiae tim10 strain growth, BacTiter-Glo luminescence, 24 h; 63% of 4,600 active; shares compounds with TIM10 inh; inhibition, % at 10 µM;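 active means inhibition of yeast growth at or above a set limit in either of two replicates at 10 µM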;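 further: this counterscreen used the strain with wild-type TIM10; 0% = yeast with DMSO and 100% = medium wells lacking yeast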
tim23-1 conf: tim23-1 yeast growth inhibition, confirmed. shares compounds with tim23-1 inh. S. cerevisiae tim23-1 growth, BacTiter-Glo luminescence, 24 h. inhibition, % at 20 µM. 83% of 4,400 active;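 active means inhibition above about 39% in either of two replicate wells at 20 µM, limit read from the data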;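 further: temperature-sensitive tim23-1 mutant grown at 25 °C; 0% = DMSO wells with yeast and 100% = medium wells without yeast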
* marks the source's active call; other numbers are inactive results; nt = no result given.

SMILES	PfHsp90 set2	tim23-1 inh	NLRP3 yeast inh	tim10-1 inh	TIM10 inh	tim10-1 confirm	TIM10 conf	tim23-1 conf
COC(=O)c1ccccc1-c1ccc(C(c2c(C)[nH][nH]c2=O)c2c(C)[nH][nH]c2=O)o1	41.6	54.2*	7.6	56.1*	45.9*	35.8*	36.0*	48.3*
COc1ccc(C(=O)Oc2c(CN3CCOCC3)cc(Cl)c3cccnc23)cc1	8.1	54.4*	25.5	41.0*	26.9	33.4*	nt	45.5*
O=C(O)CCCn1cc(NC(=O)COc2ccccc2)cn1	16.9	-7.5	20.2	-18.8	6.8	nt	nt	nt
CC(C)(CO)CNC(=O)CCc1nnc(-c2ccc(-c3ccccc3)cc2)o1	2.8	23.0	7.5	25.6	9.5	nt	nt	nt
O=c1c(O)c(-c2cccs2)oc2ccc(Cl)cc12	-6.9	52.9*	40.7	41.6*	71.8*	32.4*	59.1*	65.9*
O=C(/C=C\c1ccccc1OC(=O)c1ccccc1F)c1cc2ccccc2o1	-26.4	58.7*	21.3	54.7*	48.5*	34.5*	22.9	49.9*
COc1ccc(-c2csc(NCCn3c(C)nc4cc(C(F)(F)F)ccc43)n2)cc1	3.9	46.8	22.6	15.3	12.7	nt	nt	nt
COc1ccc(CCNC(=O)c2nn(C)cc2Cl)cc1	21.3	14.0	9.2	7.2	11.5	nt	nt	nt
O=C1/C(=C/c2cccc([N+](=O)[O-])c2)CCc2ccccc21	-21.5	53.7*	21.7	41.6*	39.5	59.0*	nt	25.6
COc1cc(/C=C/C(=O)c2c(O)ccc3c(C)cc(=O)oc23)ccc1O	-33.1	73.3*	32.2	77.7*	57.1*	71.8*	72.9*	82.0*
CC(Sc1nc(NCc2ccccc2)nc(N(C)C)n1)C(=O)Nc1ccccc1 (centres undefined)	-18.9	36.1	11.8	34.4	29.7	nt	nt	nt
Oc1ccc(Oc2ccc3c(C(F)(F)F)cc(C(F)(F)F)nc3n2)cc1	-1.7	55.9*	-11.5	40.4*	42.8*	25.1	12.8	49.0*
N#C/C(=C\c1cccc(Oc2ccccc2)c1)C(=O)N1CCOCC1	99.6*	80.1*	29.8	81.2*	82.0*	80.3*	77.5*	76.5*
Cc1cccc(-c2cc3nc4c(c(NCc5ccco5)n3n2)CCCC4)c1	9.7	53.8*	36.2	53.0*	26.6	33.7*	nt	56.5*
COc1ccc(-c2csc(N3CCN(S(=O)(=O)c4ccc5c(c4)NC(=O)CO5)CC3)n2)cc1	-29.8	-9.6	17.4	34.0	-47.8	nt	nt	nt
Cc1nn(CC(=O)NCCCN2CCC(Cc3ccccc3)CC2)c(=O)c2cc(-c3ccccc3)nn12	-29.3	-46.7	-1.5	-46.6	-76.7	nt	nt	nt
COCCOC(=O)C(C#N)c1nc2ccccc2nc1N1CCN(Cc2ccccc2)CC1 (centres undefined)	23.1	25.4	22.0	25.0	23.4	nt	nt	nt
Nc1ccc(CCc2ccc(N)cc2)cc1	21.5	-12.5	14.5	-3.4	-18.9	nt	nt	nt
CCCCSCCCNC(=O)CCCN1C(=O)c2ccccc2Sc2ncccc21	-5.7	-3.5	-1.2	0.8	2.9	nt	nt	nt
CC(C)Nc1cc(C(C)(C)C)nc2c(-c3ccccc3)cnn12	14.9	9.3	11.4	-10.2	-8.2	nt	nt	nt
O=C1C2C3C=CC(C4CC34)C2C(=O)N1/N=C/c1ccc([N+](=O)[O-])o1 (centres undefined)	-37.6	75.8*	15.0	67.1*	45.1*	54.9*	46.5*	74.0*
CCCn1c(NC(=O)c2ccc([N+](=O)[O-])o2)nc2ccccc21	-9.1	50.5*	26.2	54.8*	41.4*	48.8*	60.9*	58.1*
Cc1ccc(N2CCN(C(=O)c3cc(-c4ccc(F)cc4)[nH]c3C)CC2C)cc1 (centres undefined)	-55.0	73.8*	-14.6	52.0*	31.7	50.7*	nt	55.1*
Cc1ccc(C(=O)OCn2ncc(Cl)c(Cl)c2=O)cc1	95.8*	79.0*	4.1	75.0*	72.2*	77.7*	69.9*	70.9*
Cc1ccsc1-c1nc(CN2CCCC2c2ccc(F)cc2)c(C)o1 (centres undefined)	8.4	15.4	9.6	19.8	7.2	nt	nt	nt
SMILES	PfHsp90 set2	tim23-1 inh	NLRP3 yeast inh	tim10-1 inh	TIM10 inh	tim10-1 confirm	TIM10 conf	tim23-1 conf
COc1ccc(/C=C\C(=O)c2c(O)ccc3c(C)cc(=O)oc23)cc1OC	-18.4	54.3*	36.6	53.3*	46.6*	50.3*	50.5*	52.2*
Cc1cc(NC(=O)C(C)SCC(=O)N(C)CC(=O)Nc2ccc(Br)cc2C)no1 (centres undefined)	-9.5	-0.7	7.0	-8.7	5.9	nt	nt	nt
O=C(COC(=O)c1cc(S(=O)(=O)N2CCOCC2)ccc1Cl)NCc1ccccc1	-3.8	7.0	14.8	6.5	-0.3	nt	nt	nt
N/C(Cc1ccc([N+](=O)[O-])cc1)=N\OC(=O)c1ccccc1F	9.0	58.9*	14.0	71.7*	64.1*	71.5*	52.3*	54.2*
CSC1=NCCN1C(=O)Cc1ccc(-c2ccccc2)cc1	-133.9	73.1*	18.7	61.3*	59.1*	68.5*	67.2*	35.4
CCOc1ccc(NS(=O)(=O)c2ccc(-c3ccc(=O)[nH]n3)o2)cc1	-11.7	4.2	7.2	-2.3	-7.2	nt	nt	nt
NNc1nc(-c2ccccc2)nc(-c2ccccc2)c1Br	8.0	56.7*	15.2	46.3*	41.5*	33.3*	-4.4	45.6*
CCCN(CCC)CCCNC(=O)Cn1cnc2sc(C)c(S(=O)(=O)N3CCOCC3)c2c1=O	-17.9	13.2	15.1	1.5	3.3	nt	nt	nt
O=C(Nc1ccc(C(=O)Oc2ccccc2)c(O)c1)c1ccccc1	10.2	0.5	21.7	-11.7	-3.4	nt	nt	nt
O=C(NC(=S)NCc1ccccc1)c1cccs1	-0.5	61.5*	4.9	50.7*	34.7	43.4*	nt	52.0*
CN1c2ccccc2Oc2nnc(N3CCN(Cc4ccccc4)CC3)cc21	-1.6	46.6	21.1	41.0*	74.8*	54.2*	43.6*	nt
Cc1nn(C2CCS(=O)(=O)C2)c2nc(C3CC3)cc(C(=O)Nc3ccc(C(N)=O)cc3)c12 (centres undefined)	13.4	-8.2	4.6	-4.7	6.6	nt	nt	nt
O=C1c2ccccc2NC(c2ccc(-c3ccc(Br)cc3)o2)N1O (centres undefined)	124.9*	62.0*	9.2	46.2*	44.1*	27.6	51.9*	64.8*
COc1nccc(C(F)(F)F)c1C(=O)NC(=O)Nc1ccccc1	16.5	13.0	10.4	12.5	10.7	nt	nt	nt
CC(C#N)Sc1ccc(S(=O)(=O)N2CCCC2)cn1 (centres undefined)	1.3	8.9	14.4	6.6	0.5	nt	nt	nt
C=CCNC(=S)/N=c1/ccccn1CC	-3.3	-4.9	26.0	9.5	7.5	nt	nt	nt
Cc1c(Cl)cccc1NC(=O)Nc1cc(C(C)(C)C)on1	-13.6	58.9*	22.2	58.6*	28.9	26.1*	nt	45.0*

Screening data as filed in PubChem.
